Here are results for 10 compounds from PubChem BioAssay (NCI).

About 83,000 compounds went through this panel and 20% of them were active in at least one assay; those are over-represented in the sample as a whole.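 Values shown are percent growth following 48 h exposure of cells in 96-well plates to a single concentration of compound; below 10 was considered active.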 Unmarked numbers belong to inactive results. Activity calls are given as the source filed them.

Holding throughout (test): NCI-60 one-dose screen, 48 h (100 = growth as untreated, 0 = no growth, -100 = all killed)
In one assay the test system is RPMI-8226 leukemia. The settings on record: 10 µM.
The next assay relates to OVCAR-8 ovarian. The settings on record: 10 µM.
Another assay has as its system OVCAR-5 ovarian. Conditions: 10 µM.
Another assay concerns OVCAR-4 ovarian. Conditions: 10 µM.
In another assay the test system is SK-OV-3 ovarian. Conditions: 10 µM.
A further assay concerns IGROV1 ovarian. The settings on record: 10 µM.
For a further assay, the system named is OVCAR-3 ovarian. Conditions: 10 µM.
The next assay relates to HS 578T breast. Conditions: 10 µM.
In a further assay the test system is NCI/ADR-RES ovarian. The settings on record: 10 µM.
A further assay has as its system T-47D breast. Conditions: 10 µM.
Another assay concerns MDA-MB-435 melanoma. Conditions: 10 µM.
In another assay the test system is SW-620 colon. Conditions: 10 µM.
The subject of a further assay is MCF7 breast. Conditions: 10 µM unless noted.
Another assay deals with HCT-116 colon. Conditions: 10 µM.
For another assay, the system named is HCC-2998 colon. The settings on record: 10 µM.
The subject of a further assay is KM12 colon. Conditions: 10 µM.
A further assay has as its system BT-549 breast. Conditions: 10 µM.

Turning to `CCOC(=O)C(C#N)Cc1ccccc1` (centres undefined), the growth in the assay with RPMI-8226 leukemia is 101%; in the assay with OVCAR-8 ovarian, 115%; in the assay with OVCAR-5 ovarian, 103%; in the assay on OVCAR-4 ovarian, 114%; in the assay on SK-OV-3 ovarian, 123%; in the assay on IGROV1 ovarian, 114%. The growth is 117% in the assay on OVCAR-3 ovarian; 112% in the assay on HS 578T breast; 117% with NCI/ADR-RES ovarian; 107% with T-47D breast; 109% in the assay on MDA-MB-435 melanoma; 117% with SW-620 colon. For the same compound, the growth was 103% with MCF7 breast, 112% with HCT-116 colon, 118% in the assay with HCC-2998 colon and 133% in the assay with KM12 colon.

As for `CCC/C=C(/C(C)=O)C(=O)OCC`, the growth was 104% in the assay on RPMI-8226 leukemia; 91.8% with OVCAR-8 ovarian; 92.7% in the assay on OVCAR-5 ovarian; 89.8% with OVCAR-4 ovarian; 117% with SK-OV-3 ovarian; 126% in the assay with IGROV1 ovarian. The growth in the assay on OVCAR-3 ovarian was 119%; in the assay on HS 578T breast, 114%; with NCI/ADR-RES ovarian, 107%; in the assay on T-47D breast it was 107%; in the assay on BT-549 breast, 112%; with MDA-MB-435 melanoma it was 108%. The growth in the assay with SW-620 colon is 106%; with MCF7 breast, 114%; in the assay on HCT-116 colon, 109%; in the assay with HCC-2998 colon, 7.66% (active); in the assay on KM12 colon it was 102%.

For the compound `CCCCCCCO`, the growth is 102% with RPMI-8226 leukemia; 99.7% in the assay on OVCAR-8 ovarian; 87.5% in the assay on OVCAR-5 ovarian; 97.9% with OVCAR-4 ovarian; 106% in the assay on SK-OV-3 ovarian; 115% with IGROV1 ovarian. Further, the growth with OVCAR-3 ovarian is 115%; with HS 578T breast it was 102%; in the assay on NCI/ADR-RES ovarian it was 107%; in the assay on T-47D breast, 104%; with BT-549 breast, 103%; in the assay on SW-620 colon, 95%. The growth in the assay on MCF7 breast was 88.8%; with HCT-116 colon, 102%; in the assay with HCC-2998 colon, 107%; with KM12 colon, 112%.

In the case of `O=C1NC(=O)C2C(=O)NC(=O)C1C21CCc2ccccc21` (centres undefined), the growth was 115% with RPMI-8226 leukemia; 103% with OVCAR-8 ovarian; 110% in the assay with OVCAR-5 ovarian; 105% in the assay on OVCAR-4 ovarian; 116% in the assay on SK-OV-3 ovarian; 109% in the assay with IGROV1 ovarian. Further, the growth in the assay with OVCAR-3 ovarian is 115%; with HS 578T breast, 89%; in the assay on NCI/ADR-RES ovarian, 100%; in the assay on BT-549 breast, 106%; in the assay on MDA-MB-435 melanoma it was 112%; with SW-620 colon it was 101%. Further, the growth in the assay with MCF7 breast was 93.1%; with HCT-116 colon it was 96.7%; in the assay with HCC-2998 colon, 115%; in the assay on KM12 colon, 105%.

`CCOc1ccc(Br)cc1/C=N\N=C\c1cc(Br)ccc1OCC`: the growth is 95.5% in the assay on RPMI-8226 leukemia; 95.6% in the assay with OVCAR-8 ovarian; 107% with OVCAR-5 ovarian; 113% with OVCAR-4 ovarian; 117% in the assay on SK-OV-3 ovarian; 103% in the assay on IGROV1 ovarian. Besides, the growth in the assay on OVCAR-3 ovarian was 96.8%; in the assay with HS 578T breast, 143%; in the assay on NCI/ADR-RES ovarian it was 120%; in the assay with T-47D breast, 93%; with MDA-MB-435 melanoma, 103%; with SW-620 colon it was 101%. The growth in the assay with MCF7 breast is 101%; in the assay with HCT-116 colon, 97.8%.

`C#C[C@H]1CCCCCC1O` (some centres undefined): the growth in the assay with RPMI-8226 leukemia is 97.2%; with OVCAR-8 ovarian, 111%; in the assay with OVCAR-5 ovarian, 115%; with OVCAR-4 ovarian it was 120%; in the assay with SK-OV-3 ovarian it was 110%; in the assay with IGROV1 ovarian it was 107%. For the same compound, the growth was 113% in the assay on OVCAR-3 ovarian; 101% in the assay on HS 578T breast; 101% in the assay on NCI/ADR-RES ovarian; 95.4% with T-47D breast; 113% with BT-549 breast; 104% in the assay with SW-620 colon. The growth in the assay on MCF7 breast is 107%; in the assay with HCT-116 colon, 106%; with HCC-2998 colon it was 102%; in the assay on KM12 colon it was 107%.

In the case of `CC(C)COC(=O)COC(=O)OCCOCCOC(=O)OCC(=O)OCC(C)C`, the growth with RPMI-8226 leukemia was 97.3%; in the assay with OVCAR-8 ovarian, 99.7%; in the assay on OVCAR-5 ovarian it was 101%; with OVCAR-4 ovarian it was 110%; in the assay with SK-OV-3 ovarian it was 100%; with IGROV1 ovarian, 105%. In addition, the growth was 126% in the assay with OVCAR-3 ovarian; 124% with HS 578T breast; 106% with NCI/ADR-RES ovarian; 96.7% with T-47D breast; 99.2% in the assay on BT-549 breast; 108% in the assay on SW-620 colon. Besides, the figures for the growth in the assay on MCF7 breast, with HCT-116 colon and with HCC-2998 colon were 98.7%, 103% and 101%, respectively.

Turning to `CNC(=S)NC(C)(C)C`, the growth with RPMI-8226 leukemia is 93.2%; in the assay with OVCAR-8 ovarian it was 99.8%; in the assay on OVCAR-5 ovarian it was 121%; in the assay with OVCAR-4 ovarian it was 113%; in the assay on SK-OV-3 ovarian, 105%; with IGROV1 ovarian, 105%. Besides, the growth was 124% in the assay on OVCAR-3 ovarian; 104% in the assay with HS 578T breast; 105% with NCI/ADR-RES ovarian; 89.5% in the assay with BT-549 breast; 106% with MDA-MB-435 melanoma; 103% in the assay with SW-620 colon. Also, the growth in the assay on MCF7 breast was 97.4%; in the assay with HCT-116 colon, 102%; with HCC-2998 colon, 115%; in the assay with KM12 colon it was 106%.

Consider `N#CC(=Nc1cccc(F)c1)C1=C(O)c2ccccc2C1=O`, for which the growth with RPMI-8226 leukemia is 82%; with OVCAR-8 ovarian, 85.4%; in the assay on OVCAR-5 ovarian, 103%; with OVCAR-4 ovarian, 88.9%; in the assay on SK-OV-3 ovarian, 98.7%; with IGROV1 ovarian, 100%. For the same compound, the growth was 92.7% with OVCAR-3 ovarian; 99.7% in the assay on HS 578T breast; 89.1% in the assay on NCI/ADR-RES ovarian; 83.2% with T-47D breast; 89.2% with BT-549 breast; 99.4% with MDA-MB-435 melanoma. The growth in the assay on SW-620 colon is 95.4%; in the assay on MCF7 breast, 83.2%; in the assay with HCT-116 colon it was 97%; in the assay with HCC-2998 colon, 101%; with KM12 colon, 102%.

`CCCCCCCCCCCCCC(=O)Oc1ccc[nH]c1=O`: the growth in the assay on RPMI-8226 leukemia was 95.7%; with OVCAR-8 ovarian, 94.9%; in the assay on OVCAR-5 ovarian it was 97.1%; in the assay with OVCAR-4 ovarian, 102%; with SK-OV-3 ovarian it was 88.8%; in the assay on IGROV1 ovarian, 97.8%. Moreover, the growth is 103% in the assay on OVCAR-3 ovarian; 98.1% in the assay on HS 578T breast; 99.8% with NCI/ADR-RES ovarian; 94.4% in the assay on BT-549 breast; 113% in the assay with MDA-MB-435 melanoma; 101% in the assay on SW-620 colon. Besides, the growth in the assay with MCF7 breast was 95.8%; with HCT-116 colon, 94.6%; in the assay on HCC-2998 colon, 109%; with KM12 colon, 92.7%.
